Results published in PubChem BioAssay.
Values joined by “and” are separate entries in the source; they are usually repeats but may differ in a detail not shown here. Equal entries are not always repeated. For some assays here: Potency and affinity values are given separately. Active and inactive are the calls of the source.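 How the source made its calls, unless noted: active means thallium flux through the channel raised or lowered by more than 3 SD from vehicle-only wells, actives on both sides; inactive means the rest.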

Columns and labels:
[1] = system: Hepatitis C virus NS3 helicase; assay: blockers of NS3h binding to ssDNA – biochemical, fluorescence polarization, LOPAC1280 library, primary screen (AID 687035; in the data active means inhibition above about 37%); conditions: Purified HCV NS3 helicase, Cy5-dT15 ssDNA binding fluorescence polarization; stronger effect = higher value; concentration not given here
[2] = compounds altering Cy5-DNA-NS3h complex signal – biochemical, LOPAC1280, artefact control for HCV NS3 helicase inhibitor project (AID 687037; call rule not given here); conditions: Cy5-DNA-NS3h complex fluorescence interference counterscreen
[3] = compounds altering circadian rhythm period length – cell-based, LOPAC library, luminescence reporter (AID 2774; call rule not given here;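 further: values are relative to mean of DMSO wells on each plate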); conditions: circadian reporter cells, at 7 µM, actives lie on both sides
[4] = blockers of polyQ-driven CASP3 activation – cell-based (AID 1583); conditions: polyglutamine-induced caspase-3 activation, cell assay; stronger effect = higher value;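 tested at 10 µM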
[5] = yeast 75Q aggregation reduction – 75Q-TubU reporter (AID 1593); conditions: Yeast 75Q polyglutamine aggregation reporter
[6] = restoration of touch response, mutant HTT neurons – whole organism, C. elegans mechanosensory neurons, N-terminal huntingtin (AID 1599); conditions: C. elegans polyQ-huntingtin mechanosensory neurons, stronger effect = higher value
[7] = blockers of cytochrome c efflux from mitochondria – biochemical, purified mitochondria (AID 1603); conditions: stronger effect = lower value;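 further: mouse liver mitochondria challenged with calcium chloride; signal normalized to the plate average as 100%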
[8] = polyglutamine aggregate formation blockers (AID 1604); conditions: polyglutamine-induced protein aggregation inhibition assay; stronger effect = higher value; tested at 2.5 µM
[9] = glutamate transport activators, MN-1 cells, MN-1 cell line (AID 1612); conditions: MN-1 motor neuron cells, stronger effect = higher value;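 further: tested at 1 µM final; 0% = mean of DMSO vehicle wells on each plate; positive means more glutamate uptake than control and negative means less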
[10] = 75Q-TubH aggregate inhibition, S. cerevisiae, yeast (AID 1616); conditions: S. cerevisiae 75Q-TubH polyglutamine aggregation suppression; stronger effect = higher value
[11] = signal quenchers or enhancers, Cy5 substrate/SSB – biochemical, NIH Clinical Collection, E. coli SSB, artefact control for HCV NS3 helicase inhibitor project (AID 743268; call rule not given here); conditions: Cy5-oligo bound E. coli SSB, fluorescence interference
[12] = system: Hepatitis C virus NS3 helicase; assay: blockers of NS3h binding to DNA – biochemical, fluorescence polarization, NIH Clinical Collection, primary screen (AID 743270; call rule not given here); conditions: NS3 helicase binding to Cy5-dT15 DNA, stronger effect = higher value, concentration not given here
[13] = molecular target: Single-stranded DNA-binding protein (Escherichia coli (strain K12)) (UniProt P0AGE0); assay: SSB-ssDNA binding inhibitors – biochemical, fluorescence polarization, NIH Clinical Collection, counter-screen for HCV NS3 helicase inhibitor project (AID 743271; in the data active means inhibition above about 28%); conditions: E. coli SSB-DNA binding, stronger effect = higher value, concentration not given here
[14] = compounds distorting NS3 helicase fluorescence signal – biochemical, NIH Clinical Collection, artefact control for HCV NS3 helicase inhibitor project (AID 743272; call rule not given here;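 further: HCV NS3 helicase with a Cy5 labelled single stranded DNA probe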); conditions: fluorescence interference counterscreen, HCV NS3 helicase assay; stronger effect = lower value
F380Y = assay: BK channel mutant inhibitors and activators – cell-based, U2OS BacMam, thallium flux, beta subunits, selectivity assay, profiling panel (AID 1259406); conditions: U2OS BacMam BK variants, at 30 µM;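 further: initial slope of Thallos dye fluorescence rise after thallium is added; log ratio against the mean of 0.3% DMSO vehicle wells on the same plate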
F380Y/beta2Delta = assay: as above; conditions: U2OS BacMam BK variants, at 30 µM
[15] = molecular target: Calcium-activated potassium channel subunit alpha-1 (Homo sapiens) + Leucine-rich repeat-containing protein 26 (Homo sapiens) (UniProt Q12791+Q2I0M4); assay: as above; conditions: U2OS BacMam BK variants, F380Y/Slo1WT/gamma1, at 30 µM
R275C = assay: as above; conditions: U2OS BacMam BK variants, at 30 µM
R275C/beta1 = assay: as above; conditions: U2OS BacMam BK variants, at 30 µM
R275C/beta2Delta = assay: as above; conditions: U2OS BacMam BK variants, at 30 µM

Sequence of Calcium-activated potassium channel subunit alpha-1 (Homo sapiens) + Leucine-rich repeat-containing protein 26 (Homo sapiens) (Q2I0M4 whole entry, looked up, one chain of several): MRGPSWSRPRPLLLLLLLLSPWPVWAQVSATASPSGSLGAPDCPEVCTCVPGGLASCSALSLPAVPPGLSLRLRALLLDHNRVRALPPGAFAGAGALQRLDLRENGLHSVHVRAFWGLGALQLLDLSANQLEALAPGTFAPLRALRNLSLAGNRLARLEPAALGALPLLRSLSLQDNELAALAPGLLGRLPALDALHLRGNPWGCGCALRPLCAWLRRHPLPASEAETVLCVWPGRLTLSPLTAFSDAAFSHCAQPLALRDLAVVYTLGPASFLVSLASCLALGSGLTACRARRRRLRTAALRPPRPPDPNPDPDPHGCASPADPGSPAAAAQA

Structure (SMILES)	inhibition [1]	fluorescence ratio (interference) [2]	period change [3]	inhibition [4] [%]	score [5]	rescue above control [6]	cytochrome c release ratio [7]	inhibition of aggregation [8] [%]	glutamate uptake change [9] [%]	aggregation suppression score [10]	fluorescence ratio [11]	inhibition [12]	inhibition [13]	fluorescence ratio [14]	log fold change Tl+ flux (F380Y)	log fold change Tl+ flux (F380Y/beta2Delta)	log fold change Tl+ flux [15]	log fold change Tl+ flux (R275C)	log fold change Tl+ flux (R275C/beta1)	log fold change Tl+ flux (R275C/beta2Delta)
NC1=NCC2c3ccccc3Cc3ccccc3N12 (stereo not given)	-2% (inactive)	1 (inactive)	–	–	–	–	–	–	–	–	–	–	–	–	–	–	–	–	–	–
O=C(CCCN1CCC(O)(c2cccc(C(F)(F)F)c2)CC1)c1ccc(F)cc1	-3% (inactive)	1 (inactive)	0.235 h (inactive)	–	–	–	–	–	–	–	–	–	–	–	–	–	–	–	–	–
O=C(O)CCC(=O)OC[C@@H](NC(=O)C(Cl)Cl)[C@H](O)c1ccc([N+](=O)[O-])cc1	–	–	–	29.9	1.53	-1.33	0.7	74.7	7.22	1.43	–	–	–	–	–	–	–	–	–	–
CCc1cccc(N(C)C(N)=Nc2cccc3ccccc23)c1	1% (inactive)	1 (inactive)	-0.08 h (inactive)	–	–	–	–	–	–	–	–	–	–	–	–	–	–	–	–	–
CN1CCN(C2Cc3ccccc3Sc3ccc(Cl)cc32)CC1 (stereo not given)	-1% (inactive)	1 (inactive)	0.285 h (inactive)	–	–	–	–	–	–	–	–	–	–	–	–	–	–	–	–	–
Cc1ccc(O)cc1	–	–	–	26.8	0.73	-1.33	0.32	83.3	1.82	1.04	–	–	–	–	–	–	–	–	–	–
COCCCOc1ccnc(CS(=O)c2nc3ccccc3[nH]2)c1C (stereo not given)	–	–	–	–	–	–	–	–	–	–	0.94 (inactive)	-6.33% (inactive)	0.39% (inactive)	0.94 (inactive)	–	–	–	–	–	–
NC(=O)c1cccnc1	–	–	–	–	–	–	–	–	–	–	1.01 (inactive)	0.66% (inactive)	-1.97% (inactive)	1.01 (inactive)	-0.0169 (inactive)	-0.015 (inactive)	0.0332 (inactive)	-0.0297 (inactive)	0.0353 (inactive)	0.0215 (inactive)
CCn1cc(C(=O)O)c(=O)c2ccc(C)nc21	–	–	–	1.35	0.74	-12.9	0.84	54.5	-15.5	0.277	1.03 (inactive)	-0.45% (inactive)	-2.76% (inactive)	0.97 (inactive)	0.0464 (inactive)	0.0152 (inactive)	0.0259 (inactive)	-0.0165 (inactive)	0.0366 (inactive)	0.000751 (inactive)
CC12CCC(CC1)C(C)(C)O2	–	–	–	20.8	1.26	2.25	0.96	71.8	-6.04	1.21	–	–	–	–	–	–	–	–	–	–
CC(C)OC(=O)C(C)(C)Oc1ccc(C(=O)c2ccc(Cl)cc2)cc1	–	1.1 (inactive)	0.08 h (inactive)	-9.13	-2.53	27.1	1.27	59	-24.1	0.0671	–	–	–	–	-0.0417 (inactive)	-0.0352 (inactive)	-0.00437 (inactive)	-0.0206 (inactive)	-0.021 (inactive)	0.00724 (inactive)
Oc1ccc(O)cc1	0% (inactive)	1.1 (inactive)	-0.06 h (inactive)	–	–	–	–	–	–	–	–	–	–	–	–	–	–	–	–	–
CCCC(=O)Nc1ccc(OCC(O)CNC(C)C)c(C(C)=O)c1 (stereo not given)	–	–	–	-2.9	1.34	-8.24	0.94	0	-19.3	1.28	0.9 (inactive)	-3.18% (inactive)	-5.82% (inactive)	1.03 (inactive)	-0.0134 (inactive)	-0.0305 (inactive)	0.00552 (inactive)	-0.005 (inactive)	-0.0201 (inactive)	-0.0513 (inactive)
CN(C)C(=O)C(CCN1CCC(O)(c2ccc(Cl)cc2)CC1)(c1ccccc1)c1ccccc1	-4% (inactive)	1 (inactive)	-0.235 h (inactive)	18.5	1.94	1.56	0.99	7.94	44.5	1.13	1.06 (inactive)	-6.82% (inactive)	-5.05% (inactive)	1.01 (inactive)	0.113 (active)	0.103 (active)	-0.0267 (inactive)	-0.645 (active)	0.0279 (inactive)	-0.504 (active)
COc1c2occc2cc2ccc(=O)oc12	–	–	–	18.6	0.85	6.17	2.13	72.4	-3.48	0.937	0.98 (inactive)	-3.18% (inactive)	-5.05% (inactive)	1.02 (inactive)	-0.0152 (inactive)	-0.0131 (inactive)	0.011 (inactive)	0.0168 (inactive)	-0.00904 (inactive)	0.0233 (inactive)
O=C(O)CCc1nc(-c2ccccc2)c(-c2ccccc2)o1	-4% (inactive)	1 (inactive)	0.145 h (inactive)	–	–	–	–	–	–	–	1.04 (inactive)	1.19% (inactive)	2.21% (inactive)	0.94 (inactive)	0.0468 (inactive)	0.0584 (inactive)	0.0291 (inactive)	-0.025 (inactive)	0.113 (active)	0.0648 (inactive)
Cc1cc(NS(=O)(=O)c2ccc(N)cc2)no1	–	–	–	23.4	1.35	-4.83	0.69	58.6	12.1	1.36	1.03 (inactive)	0.45% (inactive)	-0.48% (inactive)	1 (inactive)	-0.0179 (inactive)	0.0172 (inactive)	-0.00437 (inactive)	0.00714 (inactive)	0.00387 (inactive)	-0.00735 (inactive)
COC(=O)C1=C(C)NC(C)=C(C(=O)OC)C1c1ccccc1[N+](=O)[O-]	-1% (inactive)	1 (inactive)	-0.175 h (inactive)	28.5	0.82	8.1	0.98	15.2	-6.86	0.369	0.94 (inactive)	-1.19% (inactive)	1.44% (inactive)	0.9 (inactive)	–	–	–	–	–	–
N=c1nc(N2CCCCC2)cc(N)n1O	-4% (inactive)	1 (inactive)	-0.045 h (inactive)	20.6	1.58	3.83	1.17	22.5	7.03	1.83	0.1 (active)	-9.55% (inactive)	-5.05% (inactive)	1.03 (inactive)	-0.0693 (inactive)	-0.0535 (inactive)	0.00253 (inactive)	-0.0452 (inactive)	-0.0046 (inactive)	-0.0232 (inactive)
COc1cc(Cc2cnc(N)nc2N)cc(OC)c1OC	1% (inactive)	1 (inactive)	0.055 h (inactive)	-19.7	1.11	11.6	0.82	83.3	-5.77	1.24	0.97 (inactive)	-3.18% (inactive)	0.29% (inactive)	0.95 (inactive)	0.00407 (inactive)	-0.0235 (inactive)	-0.00393 (inactive)	0.00151 (inactive)	-0.051 (inactive)	-0.0321 (inactive)
O=C1CN(/N=C/c2ccc([N+](=O)[O-])o2)C(=O)N1	–	–	–	27	0.72	4.47	0.76	41.5	23.4	0.814	–	–	–	–	–	–	–	–	–	–
CCCC(CCC)C(=O)O	0% (inactive)	1 (inactive)	0.1 h (inactive)	28.5	1.39	2.58	0.86	40.9	-8.08	0.716	1.04 (inactive)	-1.36% (inactive)	-1.24% (inactive)	0.99 (inactive)	-0.0169 (inactive)	0.0329 (inactive)	-0.023 (inactive)	0.0376 (inactive)	-0.0394 (inactive)	0.0234 (inactive)
CC(C)(C)NCC(O)c1ccc(O)c(CO)c1 (stereo not given)	0% (inactive)	1 (inactive)	-0.055 hour (inactive) and -0.15 hour (inactive)	-4.84	1.14	0.08	3.64	25	-8.12	0.989	0.96 (inactive)	-1.19% (inactive)	2.98% (inactive)	0.94 (inactive)	–	–	–	–	–	–
CNCCCN1c2ccccc2CCc2ccccc21	-1% (inactive)	1 (inactive)	-0.04 h (inactive)	-34.3	1.37	-15.4	1.05	7.32	12.7	1.18	0.96 (inactive)	-2.27% (inactive)	-2% (inactive)	1.02 (inactive)	0.121 (active)	0.152 (active)	0.148 (active)	0.0168 (inactive)	0.17 (active)	0.152 (active)
CC(C)NCC(O)COc1cccc2[nH]ccc12 (stereo not given)	-5% (inactive)	1 (inactive)	0.015 h (inactive)	-39.9	1.28	3.36	0.95	83.3	11.9	1.28	0.9 (inactive)	-5.91% (inactive)	2.57% (inactive)	0.9 (inactive)	-0.0071 (inactive)	0.0139 (inactive)	0.0267 (inactive)	0.00949 (inactive)	0.00683 (inactive)	-0.0133 (inactive)
CN1C(=O)CC[C@H]1c1cccnc1	-2% (inactive)	1 (inactive)	0.1 h (inactive)	25.7	1.01	-5.98	0.78	72.2	11.3	1.36	1.01 (inactive)	5.15% (inactive)	6.83% (inactive)	0.91 (inactive)	-0.00809 (inactive)	0.00811 (inactive)	0.0267 (inactive)	-0.00497 (inactive)	-0.0358 (inactive)	-0.0502 (inactive)
